From PubChem BioAssay AID1663 (Broad Institute, 2009) come the findings set out here.

Hit rate of the full screen: of about 300,000 compounds, about 660 (0.22%) were called active.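 The calls were made as follows: active = mean replicate score, as percent of positive control, at or above 50; inconclusive = mean below 50 but at least one replicate at or above 50; inactive = mean and every replicate below 50.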 What follows is part of a selection rich in actives, with near analogues and random picks from the rest.

This experiment can be described thus: blockers of SFLLRN-triggered platelet ATP release – cell-based, MLPCN, human platelets, primary screen (AID 1663). The conditions noted are these: human platelet-rich plasma, SFLLRN dense granule ATP release, luminescence; active compounds read high;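 compounds screened at 7.5 µM in platelet-rich plasma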.
Take `CCOC(=O)c1cnc2nc(SCc3ccccc3Cl)[nH]n2c1=O`: the inhibition – broadly, the change of the read-out against control, counted positive when it falls – was 3.83% (inactive).

Regarding `NNC(=O)CNC(c1ccccc1)c1cc(Cl)ccc1NC(=O)c1ccccc1` (stereo not given), the inhibition was 2.02% (inactive).

As to `COc1ccc(CNC(=O)c2cc(C(=O)C3CC3)c[nH]2)cc1`, the inhibition is -3.25% (inactive).

Turning to `Cc1ccc(S(=O)(=O)N2CCOCC2)cc1C(=O)OC1CCCCC1=O` (stereo not given), the inhibition is -6.92% (inactive).

On to `Cn1nc(C(F)(F)F)c(C(=O)Nc2cccc(C(F)(F)F)c2)c1SCc1ccc(Cl)cc1`, for which the inhibition is 0.563% (inactive).

For the molecule `CCc1cc(CNC(=O)CC2C(=O)NCCN2CC2CCCCC2)on1` (stereo not given), the inhibition was 4.79% (inactive).

Take `Cc1cc(C(F)(F)F)nn1-c1nc(-c2ccco2)cc(C(F)(F)F)n1`: the inhibition was 0.688% (inactive).

`COc1ccc(-c2cn3ccsc3n2)cc1`: the inhibition is 16.7% (inactive).

Consider `CC(C)=CCN1CCN(Cc2cc3ccccc3[nH]2)CC1CCO` (stereo not given), for which the inhibition is 9.2% (inactive).

With `O=C(NCC1(N2CCCCC2)CCCCC1)c1ccc(NS(=O)(=O)c2ccc(F)cc2)cc1`, the inhibition is 52.6% (active).

`COc1cc(/C=N/Nc2nn3cnnc3c3ccccc23)cc(OC)c1OC`: the inhibition is 11.5% (inactive).

As for `O=C(CCn1nnnc1CN1CCOCC1)N1CCC(c2ccccc2Cl)C1` (stereo not given), the inhibition was 2.44% (inactive).

For the molecule `COc1ccc(/C=N/NC(=O)c2ccccc2)cc1OS(=O)(=O)c1ccccc1`, the inhibition was 2.24% (inactive).

Turning to `CCOC(=O)C1C(c2ccc(Cl)cc2)NC(=S)NC1(O)C(F)(F)F` (stereo not given), the inhibition was -3.31% (inactive).

As for `O=C1c2ccccc2C2=Nc3ccccc3SC(c3ccccc3F)C12` (stereo not given), the inhibition is 2.23% (inactive).

Take `Cc1ccc(-n2ncc3c2CCCC3NC(=O)c2cnccn2)cc1C` (stereo not given): the inhibition is -0.139% (inactive).

With `Cc1ccc(NC(=O)OCc2cncs2)cc1`, the inhibition is -1.58% (inactive).

As for `Cn1cc([N+](=O)[O-])c(C(=O)Nc2ccc3c(c2)OCCO3)n1`, the inhibition was 31.8% (inactive).

Take `Cn1c(-c2ccco2)nc2cc3ccccc3cc21`: the inhibition was 66.2% (active).

For `COc1ccc(/C=N/NC(=O)c2ccc3c(c2)OCCO3)c(OC)c1`, the inhibition was -1.2% (inactive).

On to `C=CCN(C(=O)Nc1ccc2c(c1)nc(C)n2C)c1ccccc1`, for which the inhibition is 3.61% (inactive).

Regarding `CC(C)(CNCC(O)c1ccccc1)N1CCOCC1` (stereo not given), the inhibition was 1.36% (inactive).

Consider `CCOC(=O)c1ccc(NC(=O)Cn2cnc3cc(C)c(C)cc32)cc1`, for which the inhibition is 9.16% (inactive).

With `CCOc1ccc(C(=O)Nc2ccc(S(=O)(=O)NCC3CCCO3)cc2)cc1OCC` (stereo not given), the inhibition is -1.27% (inactive).

With `CCN(CC(=O)NCc1cccs1)S(=O)(=O)c1ccc(NC(C)=O)cc1`, the inhibition was -21.6% (inactive).

With `O=C(NCc1ccccc1)C1CCN(C(=O)Cc2ccccc2)CC1`, the inhibition was -35.6% (inactive).

`CC1(C)CC[C@]2(C(=O)O)CC[C@]3(C)C(=CCC4[C@@]5(C)CC[C@H](O)C(C)(C)C5[C@H](O)C[C@]43C)[C@@H]2C1` (stereo not given in full): the inhibition was 3.05% (inactive).

In the case of `C/C(=N\NC(=O)c1cc2c(s1)CCC(C)C2)c1cccnc1` (stereo not given), the inhibition was 9.94% (inactive).

Take `O=C(CSc1nnc(SCc2ccc(F)cc2)s1)Nc1ccc(C(=O)O)cc1`: the inhibition is 65.9% (active).

For `COC(=O)c1sc(NC(=O)c2ccc(OC)cc2OC)nc1C`, the inhibition was 57.3% (active).

For the molecule `Cc1cc(C)cc(OCC(=O)O/N=C(\N)Cc2ccc([N+](=O)[O-])cc2)c1`, the inhibition was 1.64% (inactive).

Regarding `COc1ccc(S(=O)(=O)NCCCc2ccccc2)cc1`, the inhibition was 16% (inactive).

In the case of `CCOC(=O)Cc1cc(=O)[nH]c(/N=C(\N)Nc2ccc(OC)cc2)n1`, the inhibition was 8.61% (inactive).

For `O=C(Nc1ccncc1)Nc1ccc(F)cc1`, the inhibition was 4.47% (inactive).

In the case of `CC1CCC2(CC1)NC(=O)N(Cc1nnc(-c3cccs3)o1)C2=O` (stereo not given), the inhibition is 3.04% (inactive).

With `COCCNC(=O)NC(=O)COC(=O)C1(c2ccc(Cl)cc2)CC1`, the inhibition is 11.8% (inactive).

As for `Cc1nn(CC(=O)NCC2CCCO2)c(=O)c2cc3ccccc3n12` (stereo not given), the inhibition is -4.75% (inactive).

For the molecule `COc1cccc(CNC(=O)CCCC(=O)Nc2cccc([N+](=O)[O-])c2)c1`, the inhibition is 6.93% (inactive).

Consider `CC(=O)N1CCN(CC(c2ccccc2)c2ccccc2)CC1`, for which the inhibition was 7.74% (inactive).

In the case of `COC(=O)c1c(NC(=O)c2ccccc2F)sc2c1C(C(=O)OC)CC2` (stereo not given), the inhibition was 2.31% (inactive).

As for `COc1ccc(C(=O)N2CCCC(C(=O)c3ccccc3OC)C2)cc1OC` (stereo not given), the inhibition is 2.76% (inactive).

On to `Oc1ccc(CNc2ccccc2O)cc1`, for which the inhibition was 4.21% (inactive).

On to `COc1ccc(C(=O)Nc2ccccc2C(=O)N/N=C/c2ccccc2OC)cc1`, for which the inhibition was 73.7% (active).

Take `CC1CCCCN1S(=O)(=O)c1ccc(S(=O)(=O)N(CC(=O)Nc2ccccc2)Cc2cccs2)cc1` (stereo not given): the inhibition is 50.6% (active).

For `CC(=O)Nc1ccc(C(=O)/C=C/c2ccc[nH]2)cc1`, the inhibition was -21.1% (inactive).

For the molecule `CCOC(=O)/C(N=Nc1cc(C(=O)O)cc(C(=O)O)c1)=C(\O)CCl`, the inhibition is 10.2% (inactive).

In the case of `N#Cc1c(N)nc2c3c(sc(=N)c2c1N)NC(=O)CC3c1ccccc1Cl` (stereo not given), the inhibition is -3.78% (inactive).

As to `COc1cccc(N2CCN(c3ccc4nnc(CCC(=O)N5CCN(C)CC5)n4n3)CC2)c1`, the inhibition is 7.34% (inactive).

As to `Cc1cccnc1CCNC(=O)C1CCC(=O)N(Cc2cccc(F)c2)C1` (stereo not given), the inhibition is -10.1% (inactive).

For `COc1cc(/C=N/NC(=O)c2ccc(N3CCCC3=O)cc2)ccc1O`, the inhibition is -4.06% (inactive).

With `CC(C)(C)c1cc[n+](-c2[nH]c(=O)sc2/C=N/N=C(\[O-])c2ccccc2)cc1`, the inhibition was 3.87% (inactive).

Turning to `CCN1CCN(C(=O)c2ccc(CN(c3ccc(C)c(C)c3)S(C)(=O)=O)cc2)CC1`, the inhibition is 3.03% (inactive).

For the molecule `CNC(=S)N1CCC(NC(=O)C(Cc2ccc(F)cc2)NC(C)=O)CC1` (stereo not given), the inhibition is 0.885% (inactive).

On to `O=C(Nc1ccc(-n2cccn2)cc1)C1CCN(Cc2ccsc2)CC1`, for which the inhibition was 0.088% (inactive).

Consider `COc1cccc(C(=O)Nc2ccc(N3CCCC3)cc2)c1`, for which the inhibition was 87.6% (active).

On to `CC(CCc1ccc(O)cc1)NCc1ccc(Cl)cc1Cl` (stereo not given), for which the inhibition was 1.67% (inactive).

For `O=C(N/N=C/c1ccccn1)c1cccc(NC(=O)c2ccc(Cl)cc2)c1`, the inhibition was 1.55% (inactive).

Turning to `COc1ccc(C2=NS(=O)(=O)N(C)C(C(=O)N(C)Cc3ccccc3)=C2)cc1`, the inhibition was 0.338% (inactive).

For the molecule `CCOC(=O)/C=C/c1ccc(C(F)(F)F)cc1S(=O)(=O)NC(C)(C)C`, the inhibition was 0.739% (inactive).

Take `COCCN(CCOC)c1nc(N)c2c(N)nc3c(c2c1C#N)CC(=O)N3Cc1ccc(Cl)cc1`: the inhibition is -8.74% (inactive).

On to `Cc1ccc(Oc2nc(-c3ccccn3)nc3ccccc23)cc1`, for which the inhibition was 7.76% (inactive).

`O=C(Nc1nnc(C2CC2)s1)c1ccccn1`: the inhibition was -0.73% (inactive).

With `CCOc1ccc(C2C3=C(CCCC3=O)N(CC(=O)O)C3=C2C(=O)CCC3)cc1`, the inhibition is -23.7% (inactive).

For `CCn1c(SCC(=O)NC2CCCC2)nnc1-c1ccoc1C`, the inhibition was -1.97% (inactive).

For the molecule `CCc1ccc(-c2nc(SCC(=O)NC3CCCC3)n[nH]2)cc1`, the inhibition was -5.4% (inactive).

Regarding `COc1ccc(NC(=O)CC2C(=O)OCC3CCCCN32)cc1Cl` (stereo not given), the inhibition was 7.17% (inactive).

`Cc1ccc2c(cnn2C(=O)CCC(=O)NC2CCCC2)c1`: the inhibition was 6.24% (inactive).

As for `C/C(=N\Nc1nncc2ccccc12)c1ccc(Cl)c([N+](=O)[O-])c1`, the inhibition was -6.62% (inactive).

On to `CC(=O)N/C(=C\c1ccccc1)C(=O)OC(C)C(=O)N(C)c1ccccc1` (stereo not given), for which the inhibition is -1.59% (inactive).

Turning to `CCCC(C)C(=O)OCC(=O)Nc1c(Br)cc(C)cc1Br` (stereo not given), the inhibition was 20.5% (inactive).

Consider `COC(=O)/C=C\C(=O)Nc1cccc([N+](=O)[O-])c1`, for which the inhibition is 73% (active).

Take `CC(C)Cn1c(=O)c2ccccc2n2c(CCC(=O)NCc3ccccn3)nnc12`: the inhibition was 3.52% (inactive).

As to `O=C1/C(=C/c2ccc(F)cc2)SC(=S)N1NS(=O)(=O)c1ccccc1`, the inhibition is -3.17% (inactive).

With `COc1ccc(CCN2C(=O)N(c3ccc(OC)cc3)C(=O)C2CC(=O)Nc2ccc(OC)cc2)cc1` (stereo not given), the inhibition was -2.02% (inactive).

In the case of `COc1ccc(S(=O)(=O)NC(C)C(=O)Nc2cccc([N+](=O)[O-])c2)cc1` (stereo not given), the inhibition is 3.55% (inactive).

Turning to `CC1(c2ccc(Cl)cc2Cl)NC(=O)N(CC(=O)Nc2cccnc2Cl)C1=O` (stereo not given), the inhibition is -2.12% (inactive).

Take `COC(C[C@@H](O)[C@H](C)[C@H](O)COCc1ccccc1)OC`: the inhibition was -0.14% (inactive).

Take `CCCC(=O)Nc1cccc(NC(=S)NC(=O)C(C)Oc2ccc(Cl)cc2Cl)c1` (stereo not given): the inhibition is 4.37% (inactive).

As to `Cc1nc2cc(NC(=O)NC3CC3)ccc2n1C`, the inhibition was -7.31% (inactive).

For `COc1ccc(C2CC(=O)Nc3sc(=N)c4c(N)c(C#N)c(N)nc4c32)cc1OC` (stereo not given), the inhibition was 92.7% (active).

`Cc1nn(CC(=O)Nc2ccc3c(c2)OCO3)c(C)c1[N+](=O)[O-]`: the inhibition is 11.1% (inactive).

For the molecule `Cc1csc(Nc2ccc(Cl)cc2)[n+]1-c1ccc(Cl)cc1`, the inhibition is -1.67% (inactive).

Regarding `O=C(C[n+]1ccccc1)N/N=C/c1ccc(O)cc1`, the inhibition is 2.83% (inactive).

As to `Cc1cnc(NC(=O)c2ccc(Cl)nc2)s1`, the inhibition was -2.29% (inactive).

With `COc1cc2c(cc1OC)/C(=C/C(=O)c1ccc(NC(C)=O)cc1)NCC2`, the inhibition is 55.3% (active).

`CCOc1ccc(S(=O)(=O)Nc2cccc(C(=O)NCC3(N4CCCCC4)CCCCC3)c2)cc1`: the inhibition is 5.48% (inactive).

For `CC(=O)c1nnn(-c2ccc(Cl)cc2C#N)c1C`, the inhibition was -27.7% (inactive).

Turning to `CCOc1ccc(C(=O)Nc2cccc(SC)c2)cc1`, the inhibition is 25.4% (inactive).

`Cc1nc2cc(NC(=O)Nc3cccc(F)c3)ccc2n1C`: the inhibition was 56.5% (active).

On to `CCOCCCN(C(=O)Cn1nnc(-c2ccc(OC)c(OC)c2)n1)C(CC)C(=O)NC1CCCC1` (stereo not given), for which the inhibition is 7.27% (inactive).

`CCCCNC(=O)C1(c2ccc(OC)cc2)CCOCC1`: the inhibition is 4.45% (inactive).

With `COc1cc(NC(=S)NNC(=O)CC(C)C)c(OC)cc1Cl`, the inhibition was -6.51% (inactive).

Turning to `OC(CNCc1ccc(Cl)c(Cl)c1)c1ccccc1` (stereo not given), the inhibition is 52.7% (active).

For `O=C(COC(=O)c1ccc[nH]c1=O)Nc1ccc2c(c1)OC(F)(F)O2`, the inhibition is 5.92% (inactive).

Regarding `CN=C1S/C(=C\c2c(OC)cc(OC)cc2OC)C(=O)N1C`, the inhibition is 10.3% (inactive).

Regarding `COc1ccc(C(C(=O)NC(C)(C)C)N(Cc2ccc(F)cc2)C(=O)CCC(=O)Nc2cc(C)on2)cc1` (stereo not given), the inhibition was 2.89% (inactive).

Regarding `CC(=O)Nc1ccc(S(=O)(=O)NCC2CCC(C(=O)NCCc3ccccc3)CC2)cc1` (stereo not given), the inhibition is -0.696% (inactive).

As for `O=C(c1ccco1)N1CCN(C(=O)c2ccc(COc3ccc(F)cc3)o2)CC1`, the inhibition is 60.5% (active).

`COc1cccc(C(=O)NNC(=O)c2cccc(F)c2)c1`: the inhibition was -6.44% (inactive).

On to `CN(C)c1nc(=Nc2cccc(Cl)c2)ss1`, for which the inhibition is -3.66% (inactive).

As to `CCOC(=O)C1CCN(Cc2nnc(-c3cccc(Br)c3)o2)CC1`, the inhibition is 2.47% (inactive).

With `CCC(C)(C)NC(=O)CN(C(=O)CCC(=O)Nc1cc(C)ccn1)c1ccc2c(c1)OCCO2`, the inhibition was 0.138% (inactive).

Turning to `COc1cc2c(cc1OC)CN(CC(=O)Nc1ccc(F)cc1)CC2`, the inhibition is 7.57% (inactive).

Turning to `Cc1cccc(N2CC(C)Cn3c2nc2c3c(=O)n(CC(=O)OCc3ccccc3)c(=O)n2C)c1` (stereo not given), the inhibition is 55.7% (active).

As to `CC(C(=O)NC1CCCCC1)N1C(=O)c2cccc3cccc1c23` (stereo not given), the inhibition is 7.75% (inactive).
